From PubChem BioAssay AID488841 (Sanford-Burnham Center for Chemical Genomics, 2010)
The whole screen tested about 1,400 compounds, of which about 380 (27%) were called active.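 How the source made its calls: active means mean inhibition above 50% across duplicate retests at 10 µM; inactive means the rest.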 This is one part of the list.

Experiment: yeast NALP1 reporter signal suppression – S. cerevisiae, luminescence, single concentration, NALP1 inhibitor project, confirmation (AID 488841);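 further: plate controls were DMSO in galactose medium for no effect and cells in plain SD medium for full effect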
Conditions: S. cerevisiae NALP1/ASC/Caspase-1 reporter, beta-gal luminescence; at 10 µM; active compounds read high

inhibition, inactive:
C/C(=N\NC(=O)Cc1csc(N2CCOCC2)n1)c1ccccc1 24.6%, Cc1c(NC(=O)c2cc3c(s2)-c2ccccc2OC3)cccc1[N+](=O)[O-] 34.7%, COC(=O)c1cc(=O)n(-c2ccc(F)cc2)c(=Nc2ccc(F)cc2)s1 33.2%, O=C(COc1ccc(Br)cc1Br)NC(=S)Nc1cccc(CO)c1 29.1%, CN(C)c1ccc(N=C/C=C2/N(C)c3ccccc3C2(C)C)cc1 47.2%, O=C1OC(/C=C/c2ccc(Cl)cc2)=NC/1=C/c1ccco1 36.4%, CC1CC(C)CN(S(=O)(=O)c2ccc(C(=O)NCc3ccc4c(c3)OCO4)cc2)C1 (stereo unspecified) 24.1%, O=C(Oc1ccc(/C=N/NC(=O)c2ccccc2O)cc1)c1ccccc1 30.9%, O=S(=O)(CC(CN1CCCCC1)N1CCCCC1)c1ccc2ccccc2c1 (stereo unspecified) 39.3%, CCC(Cc1ccccc1)NC(=O)C1CCN(S(=O)(=O)c2c(C)noc2C)CC1 (stereo unspecified) 26.1%, Cn1c(=O)c([N+](=O)[O-])c(-n2cnc3ccccc32)c2ccccc21 37%, CC(C)(C)C(=O)NC1CCN(S(=O)(=O)c2ccc(C(F)(F)F)cc2)CC1 18.1%, Cc1ccc(S(=O)(=O)N(C(=O)c2ccncc2)c2ccc(OC(=O)c3ccncc3)c3ccccc23)cc1 28.8%, CCC(C)c1ccccc1NC(=O)CN1CCN(C/C=C/c2ccccc2)CC1 (stereo unspecified) 46.3%, COc1ccc(C(=O)c2c(C(F)(F)F)oc3c2C(=O)c2ccccc2C3=O)cc1 22.6%, O=C(COc1ccc(Cl)cc1)Nc1ccc2c(c1)CCC2 39.6%, COc1ccccc1CN(Cc1nc2ccccc2c(=O)[nH]1)C(=O)Nc1ccccc1 36.4%, O=C(OCCN1CCCCC1)c1cc2ccccc2o1 22.6%, CNc1ccccc(-c2ccc3ccccc3n2)c1=O 24.8%, O=C(CSCc1ccc(F)cc1)NCc1ccco1 35.4%, O=C1c2ccccc2C(=O)c2c1ncn2-c1ccccc1 24.1%, O=C(COC(=O)C1(c2ccccc2F)CCCC1)N1CCOCC1 17.6%, O=C(Nc1cccc(-c2cn3ccccc3n2)c1)c1cccc(Cl)c1 39.9%, Cc1cc(C)cc(NS(=O)(=O)c2ccc(NC(=S)NC(=O)c3ccc(Br)o3)cc2)c1 45.4%, COC1=C(Nc2ccccc2)C(=O)c2ccccc2C1=O 17.4%, Nc1nc(-c2ccco2)nn1S(=O)(=O)c1ccccc1 23.4%, CCN(CC)S(=O)(=O)c1ccc2oc(C(=O)NC3CCCc4ccccc43)c(C)c2c1 (stereo unspecified) 4.35%, Oc1c(CN2CCCCC2)cc(Br)c2cccnc12 26.2%, COc1ccc(-c2nc3cnccn3c2Nc2ccc(C)cc2)cc1 38.7%, Oc1oc(-c2ccccc2)nc1C=Nc1cccc2ccccc12 40.1%, Fc1ccc(Nc2nc(Oc3ccccc3F)nc(N3CCCC3)n2)cc1 29.2%, CCCCCCOc1ccc(OC(=O)c2ccncc2)cc1 24.9%, Cc1ccc(NC(=O)Cn2cccc2)c(C)c1 27.8%, CCCc1cc(C(=O)Nc2ccc(F)cc2F)no1 36.5%, CC1(C)CC(=O)c2c(-c3cccs3)n[nH]c2C1 38.8%, O=C(N/N=C/c1cccc(F)c1)c1c(O)c2ccccc2[nH]c1=O 31.5%, CC1=C(C(=O)Nc2ccc(Cl)cc2)C(c2ccncc2)C(C#N)=C(SCC(N)=O)N1 (stereo unspecified) 32.1%, COc1cccc(C(=O)N2CCCC(c3nc(-c4cccs4)no3)C2)c1 (stereo unspecified) 29.9%, Cc1c(-c2nc(N)nc(Nc3ccccc3)n2)oc2ccccc12 37.3%, Brc1cccc(OCCN2CCCCC2)c1 44.9%, Cc1cccc(OC(=O)c2cn(C)nc2C(F)(F)F)c1C 43.7%, O=[N+]([O-])c1ccc(-c2ccn[nH]2)o1 39%, CC/C(=N\NC(=O)c1ccccc1Cl)c1ccc(Br)s1 38.6%, CCOC(=O)c1nn(-c2ccc(C)cc2)cc1C(=O)c1ccccc1 46.5%, O=C(CN1CCN(c2cccc(Cl)c2)CC1)Nc1ccc(S(=O)(=O)N2CCOCC2)cc1 35.4%, COc1ccc(N2C(=O)C(Cl)=C(Nc3c(C)n(C)n(-c4ccccc4)c3=O)C2=O)cc1 36.8%, Cc1ccc2c(c1)c1c3n2CCCNC3CCC1 (stereo unspecified) 43.8%, Cc1nnc(-c2ccccc2)o1 31.1%, O=C(CSc1nnnn1C1CCCCC1)N1c2ccccc2Sc2ccccc21 35.8%, CC(C)CN=C(NS(=O)(=O)c1ccccc1)C(Cl)(Cl)Cl 43.6%, O=C(NCc1cccnc1)C1CCN(S(=O)(=O)c2cccnc2)CC1 33.3%, CC1CN(S(=O)(=O)c2ccc(C(=O)Nc3nc(-c4cc5ccccc5o4)cs3)cc2)CC(C)O1 (stereo unspecified) 30.1%, CCCCN(CC)S(=O)(=O)c1ccccc1 -8.3%, CCN(CC1COc2ccccc2O1)S(=O)(=O)c1ccc(C)cc1 (stereo unspecified) 39.2%, CC(C)NC(=O)/C(C#N)=C/c1cccc(NC(=O)c2ccccc2Cl)c1 41.1%, O=C(c1ccc(Br)o1)N(c1ccccn1)C1CCCCC1 41.8%, O=[N+]([O-])/C(C(=C(Cl)Cl)N1CCN(Cc2ccccc2)CC1)=C1\NCCN1Cc1ccc(Cl)nc1 35.4%, COC(=O)c1c(N)c(C#N)c2n1CCCCC2 21%, Cn1c(/C(C#N)=C/C2CC=CCC2)nc2ccccc21 (stereo unspecified) 37%, CCCCNC(=O)Nc1nnc(-c2ccc(Cl)cc2)o1 44.9%, CCCc1nc2ccc(NC(=O)c3ccco3)cc2c(=O)n1Cc1ccccc1Cl 27%, CCN(CC)S(=O)(=O)c1cccc(C(=O)Oc2cccc(NC(=O)c3cccs3)c2)c1 36%, CCOCCCNCc1ccc(OCc2ccccc2Cl)cc1 49.2%, O=C(CCl)NC(=O)NC12CC3CC(CC(C3)C1)C2 32.7%, CCCCCOc1ccc(Cn2ccnc2)cc1[N+](=O)[O-] 43%, O=C(COc1ccc(CO)cc1Cl)Nc1ccc(F)cc1 25.6%, CCN(C(=O)c1ccco1)c1nnc(-c2ccc(OC)cc2)s1 38%, O=C(N/N=C/c1ccc2nccnc2c1)c1ccccc1O 25.7%, NC(=S)N/N=C/c1coc2c(ccc3ccccc32)c1=O 34.1%, Nc1ccc2c(c1)C/C(=C/c1ccco1)C2=O 18.6%, CCCCCCOc1ccc(N2C(=O)CC(N3CCC(C(=O)OCC)CC3)C2=O)cc1 (stereo unspecified) 21.6%, COc1ccccc1NC1=C(N2CCCCC2)C(=O)c2ccccc2C1=O 49.1%, COC(=O)c1ccc(NC(=O)C(=O)N2CCCC2)cc1 45.1%, CC1CCCN(CCC(=O)c2ccc(Br)cc2)C1 (stereo unspecified) 28.8%

inhibition, active:
Cc1ccc(CSCCNC(=O)CSCc2ccc([N+](=O)[O-])cc2)cc1 59.9%, COc1ccc(-c2csc3ncnc(Oc4cccc5ccc(C)nc45)c23)cc1 67.6%, O=C1C=CC(=O)N1CCCCCCN1C(=O)C=CC1=O 73.3%, CS/C(=N\S(=O)(=O)c1cccs1)Nc1ccc(Br)cc1F 52%, COCCN(CCOC)c1ncnc2c1cnn2-c1ccc(Cl)cc1 56.8%, COc1cc(NC(=O)c2cccs2)cc(OC)c1 78.8%, CSc1ccc2c(c1)N(CCC1CCCCN1C)c1ccccc1S2 (stereo unspecified) 71.1%, O=[N+]([O-])c1cc(S(=O)(=O)N2CCCCCC2)ccc1F 74.7%, O=C(Nc1ccc2nc3ccccc3nc2c1)c1ccccc1 70.2%, c1ccc(-c2cccc(-c3ccccn3)n2)nc1 86.2%, CC1CCN(c2nc(NCc3ccco3)nc(N)c2[N+](=O)[O-])CC1 67.3%, O=C(Nc1ccccc1)N1CCc2ccccc2C1 62%, CCOC(=O)c1ccc(N2C(=O)C=CC2=O)cc1 89%, O=C1CSC(=S)N1c1cccc(O)c1 99%, COc1ccc2[nH]c3c(C)c4ccncc4c(C)c3c2c1 94.5%, O=S(=O)(/C=C/c1ccccc1)NC1CCCCCCC1 61.6%, COC(=O)c1ccc(Oc2ccc(S(=O)(=O)N3CCCCC3)cc2N)cc1 92.3%, COc1ccc(C(=O)/C=C/c2ccc(OC)c(CN3CCOCC3)c2)cc1 63.4%, CCCSc1ccc2nc(-c3ccccc3)cn2c1 75.4%, COc1cc(N2C(=O)CSC2=S)cc(OC)c1OC 78.7%, CCOC(=O)COc1ccc2ccccc2c1/C=C/[N+](=O)[O-] 99.7%, N#CC(C#N)=C(Nc1ccc(F)cc1)SCc1cccc(Br)c1 50.1%, COc1ccccc1N1CCN(CCCCCCOc2ccc(F)cc2)CC1 63.4%, C=CCNC(=O)/C(C#N)=C/c1c(C)nn(-c2ccccc2)c1Cl 60.3%, CN(C)CCN(C(=O)/C=C/c1cccs1)c1nc2ccc(F)cc2s1 72.1%, CCC(C)NC(=O)c1cc2cc3ccc(OC)cc3nc2s1 (stereo unspecified) 54.9%, CCCOc1ccccc1NC(=O)/C=C/C(N)=O 71.2%
